Ba CapD inh: blocks the Bacillus anthracis CapD enzyme. z-score (test concentration not listed). purified CapD enzyme, fluorescence intensity read-out; stronger effect = lower value. 140,000 tested, 0.23% active; in the data active = z-score mostly below about -2.9, no sharp cut-off; inactive = mostly above about -1.9
Large screens that a line does not name were inactive. The entries come from a sample that favours hits as a whole.

Clc1cccc(-c2nc(-c3ccccc3)c(-c3ccccc3)[nH]2)c1	none
CCCN1CCC(N(c2ccc3[nH]c(C(C)(C)CC)cc3c2)S(=O)(=O)c2ccc(OC)cc2)CC1	none
O=C(O)CN1C(=O)/C(=C\c2ccc(-c3ccc([N+](=O)[O-])cc3Cl)o2)SC1=S	none
N#CC(C(=O)c1ccco1)=C1SCCCS1	none
Cc1ccc(N2C(=O)C(O)=CC2(O)c2ccccc2)cc1 (stereo unspecified)	none
COc1ccc(CN(Cc2ccc(OC)cc2)S(=O)(=O)c2c(C)noc2C)cc1	none
CC(C)SC1=NSC2=NC(=O)/C(=C\c3ccc(-c4cccc(C(=O)O)c4)o3)C(=N)N21	Ba CapD inh -13
O=C(Nc1ccc(Cl)cc1)c1cn(Cc2cccnc2)c(=O)c2ccccc12	none
CCOC(=O)c1c(NC(=O)c2sc3nc(N)c(C#N)cc3c2N)sc2c1CCCC2	none
O=C(NC1CCCC1)c1cc(-c2ccc(O)cc2)on1	none
CCOC(=O)c1c[nH]c(=S)[nH]c1=O	Ba CapD inh -7
O=C(CSc1nnc(Cc2cc(=O)[nH]c(=O)[nH]2)n1-c1ccccc1)N1CCCC1	none
CCC(=O)Nc1cccc(C(=O)N/N=C/c2c(F)cccc2F)c1	none
CSc1nn(-c2ccccc2)c(N)c1C#N	none
N#Cc1cc(C(F)(F)F)ccc1Sc1ccc(Br)cc1	none
COc1ccc(NC(C)=O)c(C(=O)O)c1	none
C(=N\n1cnnc1)/c1ccccc1	none
Cc1c(C(=O)O)sc2nc3n(c(=O)c12)CCC3	Ba CapD inh -5.2
CC(C)c1ccc(C2=CC(=O)C=CC2=O)cc1	none
C(=N\c1nc2ccccc2[nH]1)/c1ccc2c(c1)OCO2	none
CCOC(=O)c1c(C)oc2ccc(N(C(=O)c3ccccc3)S(=O)(=O)c3ccc(CC)cc3)cc12	none
Cc1cc(=O)oc(C)c1C(=O)NCc1c(F)cc(F)cc1F	Ba CapD inh -5.9
Cn1cccc1/C=N/n1cnnc1	Ba CapD inh -5.53
CCc1ccc2c(c1)S(=O)(=O)C(C(F)(F)F)CO2 (stereo unspecified)	Ba CapD inh -6.6
O=S(=O)(NC1CCCc2ccccc21)c1cccs1 (stereo unspecified)	Ba CapD inh -1.7
CC(O)[C@@]12CCCC[C@@H]1CC1C3CC=C4C[C@@H](O)CC[C@]4(C)C3CC[C@@]12C (stereo partly specified)	none
O=C(CCS(=O)(=O)c1cccs1)NC1CCCc2ccccc21 (stereo unspecified)	none
O=C(/C=C/c1ccc(Cl)cc1)C1(O)CCCCC1	none
O=C(/C=C/c1ccco1)/C=C/c1ccco1	none
COc1ccc(CN2C(=O)c3ccccc3C2=O)cc1	none
Cc1ccnc(N2CCCC(C(=O)NCCCc3ccccc3)C2)n1 (stereo unspecified)	none
COc1ccc(N2C(=O)CCC(C(=O)N3CCCCC3)C2c2ccc(OC)c(OC)c2)cc1 (stereo unspecified)	none
CC(=O)c1cnc2cc(C)nn2c1C	none
O=C1NC(=S)S/C1=C\c1cn(CC(=O)N2CCOCC2)c2ccccc12	none
COc1ccccc1NCc1cccn1-c1nnc(N2CCCC2)s1	none
O=C(ON1C(=O)CCC1=O)c1ccccc1Cl	none
O=C(N/N=C/c1ccc(Br)cc1)c1ccc([N+](=O)[O-])o1	none
COc1cccc(NC(=O)c2sc3nc4c(c(-c5cccs5)c3c2N)CCCC4)c1	none
Cc1c(/C=N/OC(=O)c2ccc(Cl)cc2)c(=O)n(-c2ccccc2)n1C	none
Cc1ccc(/C(N)=N/OC(=O)Oc2ccccc2)cc1	none
O=C(O)c1ccc(NC2OC(CO)C(O)C2O)cc1 (stereo unspecified)	Ba CapD inh -6.5
CC1OC(=O)N(c2cc(Cl)cc(Cl)c2)C1=O (stereo unspecified)	none
CCN(CC)c1ccc(C(=O)NNC(=O)NCCNc2ccc([N+](=O)[O-])cn2)cc1	none
O=C(CCSc1ccc(Cl)cc1)NCc1ccncc1	none
Cc1c(C#N)c(O)n(CCO)c(=O)c1N=Nc1cccc(C(=O)O)c1	Ba CapD inh -8.3
Cc1cc(=O)n(CCc2ccccc2)c(O)c1C#N	none
COCCNC(=S)c1ccc(N(C)C)cc1	Ba CapD inh -4.9
CCOC(=O)c1sc(NC(=O)c2cccc(OC)c2)nc1-c1ccccc1	none
CC1=C(C(=O)OC2CCCCCC2)C(c2cccc(Cl)c2Cl)CC(=O)N1 (stereo unspecified)	none
O=c1[nH]c2ccccc2c(O)c1C=NCc1ccccc1	none
Cn1c(CNC(=O)c2ccccc2F)nnc1SCC(=O)N1N=C(c2ccc(Br)cc2)CC1c1ccc(F)cc1 (stereo unspecified)	none
O=C(CCSc1ccccc1)NCc1cccnc1	none
COC(=O)c1cc2c(cc1NC(=O)c1c(C)nn(-c3ccccc3)c1-n1cccc1)OCO2	none
CCn1cc(C(=O)O)c2ccccc21	none
CC(C)(C)c1cc(OC(=O)c2ccc(Cl)cc2Cl)c(C(C)(C)C)cc1OC(=O)c1ccc(Cl)cc1Cl	none
CC(C)NC(=S)N/N=C/c1ccco1	Ba CapD inh -4
O=c1c2sccc2nc(SCCC(F)=C(F)F)n1-c1ccccc1	none
COCCNc1nc(SCc2ccc([N+](=O)[O-])cc2)nc2ccccc12	none
c1ccc2sc3c(-c4ccncc4)sc4ccccc4[nH]c-3nc2c1	Ba CapD inh -4.1
O=C(OC/C=C/c1ccccc1)c1ccc(S(=O)(=O)N2CCOCC2)cc1	none
N#CC1=C(c2ccc(Cl)cc2)COC1=O	none
COc1ccc(N2C3=[N+](CC2(O)c2ccccc2)C(c2ccccc2)CCC3)cc1 (stereo unspecified)	none
COc1ccc(-n2nc(C(=O)N3CCCC3)c3c4ccccc4n(C)c3c2=O)cc1	none
Fc1cccc(-c2csc(-c3ccno3)n2)c1	none
CCSc1nnc(Cc2cc(=O)[nH]c(=O)[nH]2)n1-c1cccc(C)c1	none
COc1ccc(S(=O)(=O)N(C(C)=O)c2ccc3oc(=O)sc3c2)cc1	none
Cc1ccc(Sc2ccc(C(=O)O)cc2NC=O)cc1	none
CSC1=NSC2=NC(=O)/C(=C\c3ccc(-c4ccccc4)o3)C(=N)N12	none
COc1cc(C)nc(N(CCO)CCO)n1	none
NC1=NC(=O)CC(C(=O)Nc2ccc(-c3ccccc3)cc2)S1 (stereo unspecified)	none
COC(=O)C(NC(=O)C(Cc1c[nH]c2ccccc12)NC(=O)OC(C)(C)C)C(C)C (stereo unspecified)	none
O=C(N/N=C/c1ccc(Cl)c(F)c1)c1ccc(OC(F)(F)F)cc1	none
Cc1nc(N2CCN(c3cccc(Cl)c3)CC2)c2c3c(sc2n1)CCCC3	none
Cc1nc(-c2ccc(Cl)cc2)sc1C(=O)/C=C/c1ccc(Cl)cc1	none
Cc1c(C(=O)Nc2ccc(Oc3ccccc3)cc2)sc2ncn(CC(=O)N3CCC(C)CC3)c(=O)c12	none
Cc1ccc2c(c1)-c1c(ssc1=S)C(C)(C)N2C(=O)CCC1CCCCC1	none
CCc1cc(C(=O)OCC(=O)Nc2ccc(C)cc2C)c2ccccc2n1	none
Cc1ccc(/C=C2/SC(=O)N(CCC(=O)N3CCN(C)CC3)C2=O)cc1	none
CCC1CCCCN1C(=O)Cc1ccc(Cl)cc1 (stereo unspecified)	none
FC(F)(F)c1ccc(-c2ncc(-c3nc4ccccc4o3)c(-c3ccccc3)n2)cn1	none
COc1ccc(N2C(=O)C(O)=CC2(OC)c2ccccc2)cc1 (stereo unspecified)	Ba CapD inh -4.5
O=C(NC1CCCCC1)c1cc(-c2ccco2)on1	Ba CapD inh -4
Cc1ccc(C2CC(=O)C3=C(C2)Nc2ccccc2NC3c2cccnc2)cc1 (stereo unspecified)	Ba CapD inh -4
COc1ccc(CCNC(=O)C(F)(F)F)cc1	none
C=CCn1c(CNC(=O)OC(C)(C)C)n[nH]c1=S	none
COc1ccc(C2C(C(=O)N3CCOCC3)CCC(=O)N2c2ccc(OC)cc2)cc1 (stereo unspecified)	Ba CapD inh -10
CCCN1CCN(C(=O)c2sc3nc4n(c(=O)c3c2C)CCCC4)CC1	none
c1ccc(-c2nnsc2-c2nc3ccccc3[nH]2)cc1	none
COc1cc(CNc2ccc(C)cc2)ccc1O	none
Cc1ccc2c(c1)-c1sc(C(=O)Nc3ccc(F)cc3)cc1CS2	none

High-throughput results from PubChem.
